# Measured values taken from PubChem BioAssay (Tox21).
# Values joined by “and” are separate entries in the source; they are usually repeats but may differ in a detail not shown here. Identical values can stand only once. Records with an inconclusive call do not appear. Entries that show only a call come without a potency. The source holds several records for some structures; these can differ, active in one and inactive in another. Active and inactive are the calls of the source. The call rests on the fitted dose curve; in most records, active means well fitted cell-killing curve with a large enough effect in the repeat runs (not every such curve was filed as active); inconclusive means weak or mixed curves, or effect the other way; inactive means no such curve, though single readings can be large or run the other way.
# Experiment: qHTS assay to identify small molecule antagonists of the estrogen related receptor signaling pathway with the pleiotropic PPARgamma coactivator (PGC) from Tox21 10K library - cell viability counter screen (AID 1224840); further: nearly all actives have a fitted effect of over 40% in size
# Settings: PGC/ERR reporter cells viability, CellTiter-Fluor, 17.5 h; series mostly up to 92.4 µM
# Source text: National Center for Advancing Translational Sciences [NCATS]
# NIH Chemical Genomics Center [NCGC]
# U.S. Environmental Protection Agency [EPA]
# National Institutes of Environmental Health Sciences [NIEHS]
# National Toxicology Program [NTP]
# U.S. Food and Drug Administration [FDA]
# Estrogen related receptors (ERRs), the first orphan nuclear receptors discovered, play an important role in the control of cellular energy metabolism. ERRs are required for high-energy production in response to the environmental challenges. The pleiotropic PPARgamma coactivator (PGC) is a major partner of ERR and a key regulator in energy homeostasis. Together they have been implicated in the etiology of metabolic disorders such as Type 2 diabetes and metabolic syndrome. ERR-alpha was also identified as an adverse marker for breast cancer progression; ERR-alpha-positive tumors have a poor prognosis. To screen and to identify environmental compounds that perturb the ERR and PGC/ERR signaling pathways could provide valuable information for potential therapeutic or preventive measures in the treatment of metabolic disease. To differentiate true PGC/ERR antagonists or agonist from cytotoxic substances, the assay is multiplexed with cell viability assay.
# Tox21 Assay Protocol Summary:
# The PGC/ERR cells were dispensed at 2,000 cells/5 ul/well in 1536-well white plates using a Multidrop dispenser. After the assay plates were incubated at a 37 C/5% CO2 incubator for 6 hours, 23 nL of compounds dissolved in DMSO, positive and negative controls or DMSO only was transferred to the assay plate by a pin tool. The plates were incubated at 37 C for 17.5 hours. 1 ul/well of CellTiter-Fluor reagent was added into the assay plates using a Flying Reagent Dispenser. After 30-minute incubation at 37 C/5% CO2, the fluorescence intensity in the plates was measured using a ViewLux plate reader.
# Potency means the concentration at half of the fitted maximal effect.
row,SMILES,Potency
1,CCC[CH2][Sn]([CH2]CCC)([CH2]CCC)[CH2]CCC,17.2 µM (active)
2,C[C@]12CC[C@H]3[C@@H](CCC4=CC(=O)CC[C@@H]43)[C@@H]1CC[C@@H]2OC(=O)CCc1ccco1,inactive
3,Brc1ccc(Oc2ccc(Br)cc2Br)c(Br)c1,inactive
4,CC1(C)[C@H](/C=C2\CCSC2=O)[C@@H]1C(=O)OCc1coc(Cc2ccccc2)c1,inactive
5,Nc1ccc(Cl)cc1C(=O)c1ccccc1F,inactive
6,FC(F)C(F)(F)OCC(Cn1cncn1)c1ccc(Cl)cc1Cl (stereo not given),60.8 µM (active)
7,Cc1cnc2c(C(=O)O)c(Cl)ccc2c1,inactive
8,O=Cc1ccccc1,inactive
9,CC(Cl)CCl (stereo not given),inactive
10,CC(=O)[O][Pb]([c]1ccccc1)([c]1ccccc1)[c]1ccccc1,3.06 µM (active)
11,Oc1ccc(Cl)c(Cl)c1,inactive
12,CCCCCCCCCCCCCCn1cc[n+](C)c1,27.4 µM (active) and 30.3 µM (active)
13,[Cl-].[Cl-].[Sn+2],inactive
14,Fc1ccc(C(OCCN2CCN(CCCc3ccccc3)CC2)c2ccc(F)cc2)cc1,26.6 µM (active)
15,O=C(N[C@H]1N=C(c2ccccc2F)c2cccc3c2N(CC3)C1=O)c1cc2ccccc2[nH]1,inactive
16,CSC1=N[C@@](C)(c2ccccc2)C(=O)N1Nc1ccccc1,inactive
17,O=c1c2ccccc2c(=O)c2c1cc(Cl)c1[nH]c3c([nH]c12)c(Cl)cc1c(=O)c2ccccc2c(=O)c13,inactive
18,CC1CCCC1,inactive
19,CCOP(=O)(OCC)Oc1cc(C)nc(C(C)C)n1,inactive
20,c1csc(-c2ccc(-c3cccs3)s2)c1,inactive

row,SMILES,Potency
1,CN1C(=O)[C@@H](NC(=O)c2cc3ccccc3[nH]2)N=C(c2ccccc2)c2ccccc21,inactive
2,CCCCN(CCCC)C(=S)[S-].CCCCN(CCCC)C(=S)[S-].[Ni+2],inactive
3,Nc1ccccc1-c1ccccc1,inactive
4,CCOP(=S)(OCC)SC(CCl)N1C(=O)c2ccccc2C1=O (stereo not given),inactive
5,COc1ccc(Cc2nccc3cc(OC)c(OC)cc23)cc1OC,inactive
6,O.O.O.O.O.O.O.O=S(=O)([O-])[O-].[Co+2],inactive
7,CCC(C)Br (stereo not given),inactive
8,[O]=[Cr][O][Cr]=[O],inactive
9,CCN(CC)Cc1nccn1-c1ccc([N+](=O)[O-])cc1C(=O)c1ccccc1Cl,inactive
10,CNC(C)(C)Cc1ccccc1,inactive
11,CC(C)NCC(O)c1ccccc1Cl (stereo not given),inactive
12,COc1nc(C)nc(NC(=O)NS(=O)(=O)c2ccccc2Cl)n1,inactive
13,CC(C)N(C(=O)SC/C(Cl)=C/Cl)C(C)C,inactive
14,O=C1C(Cl)=C(Cl)C(=O)C(Cl)=C1Cl,54.3 µM (active) and inactive
15,CN(C)c1ccc(N)cc1,26.6 µM (active)
16,CC(C)c1c(CN(C)C(C)Cc2ccccc2)n(C)n(-c2ccccc2)c1=O (stereo not given),inactive
17,CCCCC(CC)COC(=O)c1ccccc1C(=O)OCC(CC)CCCC (stereo not given),inactive
18,O=[N+]([O-])C(Br)Br,inactive
19,CCOC(=O)Cc1ccccc1,inactive
20,CCCCN(CCCC)C(=S)S,inactive
